# The OligoGym collection
# Target: ECH1
# Assay: pooled miR-30 sensor sort-seq; sequence = guide strand
# Conditions: shRNA
# Also: reference of the scale not given here.
row,Sequence,sensor-assay potency score (higher = more potent)
1,AAATCTTGTTGAAGCACTCTAC,0.264
2,AAGGCTAATACTGAGTCCCGGG,0.193
3,TTCTGCGCAGACGTCACACGAA,-0.688
4,TCTTGCTGGAAATCTCGGCCGC,-0.461
5,TTGGAGCCTGTCAGTCGCCGGG,-1.13
6,TTGTCTGGGAACACCCGGCTGA,0.142
7,TCGAGTGATGATGTCACGGAGG,-1.15
8,TTGGGCTGCAGGATGTCCGAAG,-0.857
9,TGAACATTTTTCCTGCACCAGA,-1.08
10,TATCGAGTGATGATGTCACGGA,-0.0973
11,TCTTTGTCTGGGAACACCCGGC,-0.283
12,TTGTTCTCAGTCGTGGCCTGGA,-0.493
13,TTGTTCATGGCATTCCTCTTGT,0.382

# Target: EDDM3B
# Assay: as above
# Conditions: shRNA
row,Sequence,sensor-assay potency score (higher = more potent)
1,TTGCTCTGTACAAGCAGTGTGC,-0.53
2,TAGAAAGCACTGAATACTCTAC,-0.181
3,TTGGACTTAAGTAGTGCTGTTT,-0.357
4,ATCTTTAGGTCTTCTATGCTAT,-0.978
5,TATGCTATCAACATACCCGTCC,0.462
6,TCAATGTAGTTGAAGCTCCTGC,0.357
7,ATATGCTCGATTTTGTACCATG,-1.24
8,TTTGAGAGGATTCTGGACCCAT,0.578
9,TTTCGGAAGCGATCCATCCAGT,-0.761

# Target: EDF1
# Assay: as above
# Conditions: shRNA
row,Sequence,sensor-assay potency score (higher = more potent)
1,ATTTCTTGGAAGTCTCCACATC,-1.38
2,TTTGACAGCAGGAATGGGCTGG,0.46
3,TTGCGCAGCACCGTCACCGTGT,-0.348
4,TGCAGCTCCTCTGTCTCCCGGT,-0.285
5,TTTCCAATGTCCTTTCCCCGGA,-0.772
6,TTGCTCTGCCGACCTTGCTGGA,-1.14
7,AATAGAATGTTGTTTGTTCTGG,-0.0468
8,TGTTCTTGGTAATAGAATGTTG,-1.17
9,TCATAGTCCGCGATCACCTGTG,0.11
10,TTCTCATTGATTTTCGTGGCCA,-0.538
11,TCTTGGTAATAGAATGTTGTTT,-1.13
12,TTTCGTGGCCAGGTCCTTCTGC,-0.179

# Target: EFCAB6
# Assay: as above
# Conditions: shRNA
row,Sequence,sensor-assay potency score (higher = more potent)
1,TAGTTCTGAATCCGCAACCTTC,-0.922
2,TAAGAGAACATCCACATTCTTC,-0.398
3,TAAATGTTCACTTAACAGCTGA,-0.275
4,TTCTTAGACAAGTCTGACCATC,-0.457
